Source: PubChem (National Center for Advancing Translational Sciences (NCATS))
15-hLO inh – inhibitors of human 15-lipoxygenase (ALOX15); P16050; purified 15hLO-1, xylenol orange hydroperoxide absorbance; Potency, µM (series often up to 57.1 µM), actives largely listed as inhibitors; 74,000 compounds, 1.4% hits; further: nearly all actives have a fitted effect of over 55% in size
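40 nM 15hLO-1 + cpd, 15 min RT; start w/ 50 uM AA (final), 6 min RT; stop/detect w/ 200 uM XO + 300 uM Fe(II) in 50 mM H2SO4, 30 min; A573/A405. Buffer 25 mM Hepes pH 7.5, 0.01% Triton X-100. No-enzyme wells as negative control.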
Luciferase inh – firefly luciferase inhibition; P08659; purified firefly luciferase, luminescence, 8 min; Potency, µM (series often up to 57.1 µM), usual class: inhibitors; 72,000 compounds, 2.2% hits; further: nearly all actives have a fitted effect of over 40% in size
Target sequence (P08659 whole entry, looked up): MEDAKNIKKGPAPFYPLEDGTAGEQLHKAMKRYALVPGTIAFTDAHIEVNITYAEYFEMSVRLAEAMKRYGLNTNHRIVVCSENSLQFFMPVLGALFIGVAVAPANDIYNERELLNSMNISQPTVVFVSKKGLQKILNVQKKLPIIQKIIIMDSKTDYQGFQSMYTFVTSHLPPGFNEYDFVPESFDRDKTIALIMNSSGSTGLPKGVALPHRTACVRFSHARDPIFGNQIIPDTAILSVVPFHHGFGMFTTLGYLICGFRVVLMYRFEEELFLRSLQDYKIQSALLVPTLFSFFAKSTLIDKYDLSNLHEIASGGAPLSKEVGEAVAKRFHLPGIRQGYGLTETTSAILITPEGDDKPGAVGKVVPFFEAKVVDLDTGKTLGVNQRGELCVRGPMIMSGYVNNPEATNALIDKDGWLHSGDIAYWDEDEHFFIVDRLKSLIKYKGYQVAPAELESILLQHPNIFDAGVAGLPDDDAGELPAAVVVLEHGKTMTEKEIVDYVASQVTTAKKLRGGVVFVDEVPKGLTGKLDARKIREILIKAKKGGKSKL
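qHTS concentration-response profiling: light output of P. pyralis luciferase with luciferin and 10 uM ATP, imidazole buffer pH 7.2. Read by luminescence after 8-min room-temperature incubation.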
ERK AVP inh – inhibitors of vasopressin-stimulated ERK signaling pathway; 72,000 compounds, 0.99% hits; Potency, µM (doses to about 57.5 µM), most hits filed as inhibitors; HEK293-V1b, vasopressin-stimulated pERK AlphaScreen; further: nearly all actives have a fitted effect of over 55% in size
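HEK293 cells stably expressing V1b receptor, preincubated 30 min at 37 °C with compound, then stimulated 5 min with 25 nM vasopressin. Phospho-ERK by AlphaScreen SureFire after 5 h RT; normalized to DMSO and vasopressin; AC50 by Hill fit.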
HSD17B inh – HSD17B dehydrogenase inhibition. Q99714. recombinant HSD17B10, NADH fluorescence kinetic. Potency, µM (titrated, usually from 57.1 µM), usual class: inhibitors. 75,000 compounds, 7.6% hits;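 further: the protocol describes HADH2 (HSD17B10) and not the HSD17B4 of the title; nearly all actives have a fitted effect of over 70% in size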
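Activity followed as NADH fluorescence increase (ex 360, em 450 nm) every 30 seconds for 4 min, using final 90 uM beta-hydroxybutyryl CoA and 1 mM NAD+. Recombinant His-tagged enzyme, 20 nM, pH 9.0 Tris buffer, 15 min compound preincubation.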
HADH2 inh – blocks human hydroxyacyl-CoA dehydrogenase type II | Q99714 | recombinant HADH2, NADH fluorescence, beta-hydroxybutyryl-CoA | Potency, µM (doses to about 57.1 µM), most hits filed as inhibitors | 73,000 compounds, 3.4% hits; further: nearly all actives have a fitted effect of over 60% in size
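His-tagged recombinant enzyme from E. coli, 20 nM, preincubated 15 min RT with compound; reaction started with 1 mM NAD+ and 90 uM beta-hydroxybutyryl-CoA in 100 mM Tris-HCl pH 9.0. NADH fluorescence (ex 360/em 450) read over 4 min; last-minus-first difference.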
Bst PK mod – alters activity of Bacillus stearothermophilus pyruvate kinase | purified pyruvate kinase, luminescence ATP production; ribose 5-phosphate activator present at AC10 | Potency, µM | 51,000 compounds, 1.2% hits; in the data active means potency below about 11 µM; inconclusive means mostly about 12 µM to 25 µM;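 the screen sought inhibitors and activators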
Hits are given with their value; – = inactive; ? = inconclusive; · = no result shown; [ ] = dose if it differs, or a comment. A selection: hits, their analogues and other compounds. The true share with any hit is near 11%. Unless noted, the call rests on the fitted dose curve; in most records, active means well fitted curve in the direction sought with a large enough effect; inconclusive means small, poorly fitted or top-dose-only effect, or another doubt; inactive means no such curve, though single readings can be large; an effect the other way counts as inactive or inconclusive.

SMILES	15-hLO inh	Luciferase inh	ERK AVP inh	HSD17B inh	HADH2 inh	Bst PK mod
O=C(Nc1cccc2nsnc12)C1CC(=O)N(c2ccccc2)C1 (configuration not stated)	–	–	–	25µM	–	–
O=C(/C=C\c1ccc2c(c1)OCO2)c1ccc(F)cc1	–[11.4 µM]	?	–[11.5 µM]	–[11.4 µM]	–[11.4 µM]	·
O=C1CCCC=C1[C@@H](O)COCc1ccccc1	?	–[11.4 µM]	–[11.5 µM]	–[11.4 µM]	–[11.4 µM]	·
Cc1ccc(NC(=O)Nc2cccs2)cc1	25µM	·	·	–	16µM	·
O=C(COc1ccccc1)N1CCN(c2ncnc3c2cnn3-c2ccccc2)CC1	–	–	25µM	–	–	–
CC1=C(C(=O)N2CCOCC2)C(c2cccs2)NC(=O)N1 (configuration not stated)	–	–	–	–	–	·
O=c1c(-c2ccccc2)nc2cnc(N3CCNCC3)nc2n1C1CC1	–	–[11.4 µM]	–	25µM	–	·
Cc1nnc(SCCn2c(N3CCN(C)CC3)nc3c2c(=O)n(C)c(=O)n3C)s1	–	–	–	–	–	–
COc1cc(NS(C)(=O)=O)ccc1Cc1c2ccccc2nc2ccccc12	–	·	–	–	·	·
Cn1c(=O)c(-c2ccc(Cl)cc2)nc2cnc(Oc3ccccc3)nc21	–	–[11.4 µM]	–	25µM	–	·
c1ccc(Cc2ccc(OCCn3cncn3)cc2)cc1	–	–	–	–	–	–
Cc1ccc(S(=O)(=O)N[C@H]2COC(=O)[C@@H](C)COC(=O)[C@H](C)NC(=O)C/C=C\[C@H]2C)cc1	–[11.4 µM]	–[11.4 µM]	–[11.5 µM]	–[11.4 µM]	–[11.4 µM]	·
COC1(C)CCC2OC2(C)CCC2C1CC2(C)C (configuration not stated)	–	·	–	–	·	·
COc1ccc(OC)c2c(=S)c3ccccc3[nH]c12	10µM	–	?	7.9µM	?	·
OCC1OC(C#Cc2ccccc2)C=CC1OCc1ccccc1 (configuration not stated)	–[11.4 µM]	·	–[11.5 µM]	–[11.4 µM]	–[11.4 µM]	·
O=C(c1cccc(F)c1)N1CCC2(CCCN(c3ccccn3)C2)CC1	–	–[11.4 µM]	–	?	–	·
C[C@@H](N)/C(N)=N/O	–[11.4 µM]	–[11.4 µM]	–[11.5 µM]	–[11.4 µM]	–[11.4 µM]	·
Cc1nnc(SCC(=O)NCc2ccc3c(c2)OCO3)s1	–	–	–	–	–	–
CCC(=O)c1ccc(OCC(=O)Nc2nn3cnnc3s2)cc1	–	–	32µM	–	–	–
CCc1nnc(NC(=O)c2ccncc2)s1	–	–	–	–	–	–
COc1ccc2cc(CCNC(=O)C3CCCC3)c(=O)[nH]c2c1	–	–	·	?	?	·
O=C(O)CCn1cnc2c(=S)nc[nH]c21	–[11.4 µM]	–[11.4 µM]	–[11.5 µM]	–[11.4 µM]	–[11.4 µM]	·
Cc1nc(Nc2ccc3c(c2)OCCO3)c2oc3ccccc3c2n1	–	–	15.8µM	–	–	4.32
CCOC(=O)Nc1nnc(-c2ccccc2OC)s1	–	–	–	12.6µM	10µM	–
N#Cc1c(N)n(CCCN2CCOCC2)c2nc3ccccc3nc12	–	–	–	25µM	25µM	–
SMILES	15-hLO inh	Luciferase inh	ERK AVP inh	HSD17B inh	HADH2 inh	Bst PK mod
Cc1cccn2c(=O)c3cc(C#N)c(=O)n(-c4c(C)n(C)n(-c5ccccc5)c4=O)c3nc12	–	–	–	–	?	–
CC(=O)c1ccc(C2C=CC(O)C(CO)O2)cc1 (configuration not stated)	–[11.4 µM]	·	–[11.5 µM]	4µM	–[11.4 µM]	·
O=c1n(Cc2ccccc2)c2cc(Cl)cnc2n1Cc1ccccc1	–	–	–	32µM	–	–
CNC1C(O)[C@@H]2OC(O[C@@H]3C(O)C(O)C(N)C[C@H]3N)C(N)C[C@H]2O[C@H]1O[C@@H]1OC(CO)C(N)C(O)C1O (some centres not stated)	–	·	–	–	·	·
Cc1cc(NC(=O)c2cccc(F)c2)ncc1NC(=O)c1ccco1	–	16µM	–	–	–	·
CCN(CC)c1cccc(O)c1	–	·	–	–	–	·
O=C(CN1C(=O)c2ccccc2S1(=O)=O)Nc1ccccc1C(=O)NCc1ccco1	–	–	–	?	–	–
CCOc1ccc(C2C=C(c3ccc(F)cc3)Nc3ncnn32)cc1 (configuration not stated)	–	–	–	25.1µM	3.98µM	–
O=C(c1ccco1)[C@@H]1[C@@H]2C(=O)N(c3ccccc3)C(=O)[C@@H]2C2c3ccccc3C=CN21 (some centres not stated)	?	–	–	25.1µM	–	–
CCN1C(=O)[C@H]2[C@H]3[C@H](O)[C@H](O)C/C(=N/NC(=O)OCc4ccccc4)[C@@H]3CC[C@@H]2C1=O	–[11.4 µM]	–[11.4 µM]	–[11.5 µM]	–[11.4 µM]	–[11.4 µM]	·
O=C1c2cccc3cccc(c23)C(=O)N1c1nncs1	–	–	–	32µM	?	–
COc1cc(C2CC(=O)N3CN(c4ccccc4C)CSC3=C2C#N)cc(OC)c1OC (configuration not stated)	4µM	–	–	?	?	–
COC(=O)c1ccccc1NC(=O)C1CCN(C(=O)c2cc(OC)c(OC)c(OC)c2)CC1	–	–	?	20µM	?	·
Cc1noc(C)c1C(=O)N1CCC[C@@]2(CCN(Cc3ccc(C#N)cc3)C2)C1	–	–[11.4 µM]	–	–	–	·
Cc1ccc2cc3cc(C(=O)NCCCN4CCc5ccccc5C4)oc3nc2c1	–	–	–	25.1µM	?	?
ClCCl	–	·	–	–	–	·
O=C(Nc1cnc2ccccc2c1)c1ccco1	–	20µM	–	–	–	–
CCC(c1nnnn1Cc1ccco1)N(Cc1cc2cc(C)cc(C)c2[nH]c1=O)CC1CCCO1 (configuration not stated)	10µM	–	–	32µM	–	·
O=C(O)C1OC(O)C(O)C(O)C1O (configuration not stated)	–	·	–	–	·	·
Cc1nc2[nH]c(=O)c3c(n2n1)NC1=C(C(=O)CC(C)(C)C1)C3c1ccccc1 (configuration not stated)	–	–	–	31.6µM	–	–
Nc1nc(-c2cccs2)cs1	–[11.4 µM]	–[11.4 µM]	–[11.5 µM]	–[11.4 µM]	1.3µM	·
CCOC(=O)N1CCC(NC(=O)Cn2nc(-c3ccccc3)ccc2=O)CC1	–	–	?	–	–	–
CCOC(=O)Nc1nnc(-c2cccc(OC)c2)s1	–	–	–	31.6µM	31.6µM	·
C[C@@H]1C=CCC(=O)OC[C@H](C)C(=O)OC[C@H]2O[C@H]1C=C[C@@H]2O	–[11.4 µM]	–[11.4 µM]	–[11.5 µM]	–[11.4 µM]	–[11.4 µM]	·
COC(=O)CSCc1nc2ccccc2[nH]c1=O	13µM	–	–	32µM	13µM	·
SMILES	15-hLO inh	Luciferase inh	ERK AVP inh	HSD17B inh	HADH2 inh	Bst PK mod
O=C(Cn1cc2c(n1)CCCC2)N1CCCc2ccccc21	25.1µM	–	–	–	–	·
CC1(C)N=C(N)N=C(N)N1c1cccc(OCc2cccc(N)c2)c1	–[11.4 µM]	–[11.4 µM]	–[11.5 µM]	–[11.4 µM]	–[11.4 µM]	·
COc1cc2c(C(=O)c3ccccc3)c3c4c(cc(OC)c(OC)c4c2cc1OC)CCN3C	–	·	?	–	·	·
CCOC(=O)c1c(NC(=O)c2cccs2)sc2c1CCCC2	–	–	–	?	–	·
CC(C)=CCl	–	·	–	–	–	·
CCn1c(=O)c2cc(C(=O)NCc3cccs3)sc2c2ccccc21	–	–	–	16µM	–	·
